Measurements as given in the supplement of paper PMC10981050.
Values joined by “and” are separate entries in the source; they are usually repeats but may differ in a detail not shown here. Equal entries are not always repeated. Structures can show the parent of a compound that is named as a salt.

Key:
Assay in all cases: cell viability relative to vehicle control; higher = less cytotoxic
Details in all cases: 10 µM
K562 = test system: K562
Procedure, shortened: (§1)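 Screening covered the Selleck bioactive, kinase and epigenetic probe libraries, less identity-inconsistent compounds, on CRISPR-edited mutant clones and isogenic wild-type clones of four leukaemia lines. Cells, at 2000 per well in 50 µL medium, received a single 10 µM acoustically dispensed dose. After 48 h the supernatant was removed and CellTiter-Glo luminescence was read. Viability was analysed in Genedata Screener as percent of the on-plate vehicle control.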

MARIMO = test system: MARIMO
Procedure, shortened: as §1

MOLM14 = test system: MOLM14
Procedure, shortened: as §1

OCI-AML2 = test system: OCI-AML2
Procedure, shortened: as §1

| SMILES | cell viability (K562; SRSF2 genotype: SRSF2 P95H/wt) | cell viability (K562; SRSF2 genotype: SRSF2 wt/wt) [%] | cell viability (MARIMO; SRSF2 genotype: SRSF2 P95H/wt) [%] | cell viability (MARIMO; SRSF2 genotype: SRSF2 wt/wt) [%] | cell viability (MOLM14; SRSF2 genotype: SRSF2 P95H/wt) [%] | cell viability (MOLM14; SRSF2 genotype: SRSF2 wt/wt) [%] | cell viability (OCI-AML2; SRSF2 genotype: P95H/wt) [%] | cell viability (OCI-AML2; SRSF2 genotype: wt/wt) [%] |
| --- | --- | --- | --- | --- | --- | --- | --- | --- |
| CCOc1cc2ncc(C#N)c(Nc3ccc(F)c(Cl)c3)c2cc1NC(=O)/C=C/CN(C)C [Pelitinib (EKB-569)] | 9.19% and 1.6% | 0.91 | 5.88 | 1.37 | 0.45 | 0.62 | 0.33 | 0.46 |
| Cc1nc2c(O)cccc2c(=O)[nH]1 | 94.6% and 99.4% | 114 | 99.4 | 93.8 | 95.6 | 101 | 94.2 | 108 |
| O=C(O)c1cc(C(=O)O)c2c(n1)C(=O)C(=O)c1cc(C(=O)O)[nH]c1-2 [Pyrroloquinoline Quinone Disodium Salt] | 101% and 95.6% | 98.9 | 94.1 | 106 | 88.8 | 107 | 106 | 99.4 |
| CC(C)=CCC/C(C)=C\CO [Nerol] | 109% and 104% | 104 | 110 | 114 | 106 | 107 | 103 | 109 |
| CC(C)NCC(O)COc1ccc(CCOCC2CC2)cc1 (stereo unspecified) [Betaxolol hydrochloride (Betoptic)] | 97.5% and 96.6% | 94.3 | 103 | 107 | 99.5 | 99.7 | 91.2 | 99.6 |
| CC(C)(C)NC(=O)c1cncn1C1CCN(c2ccc(-c3nnc(C(F)(F)F)o3)cn2)CC1 | 69% and 57.2% | 63.8 | 53.1 | 64.5 | 56.7 | 45.7 | 8.34 | 20.6 |
| CN(CCOc1ccc(CC2SC(=O)NC2=O)cc1)c1ccccn1 (stereo unspecified) [Rosiglitazone HCl] | 100% and 101% | 97.4 | 102 | 115 | 103 | 109 | 102 | 105 |
| O=C(O)CSc1cc(NS(=O)(=O)c2ccc(Br)cc2)c2ccccc2c1O | 86.4% and 79.9% | 94.8 | 95.5 | 94.5 | 73.9 | 89.3 | 97.9 | 107 |
| CC(C)c1c(-c2ccccc2)nc2c(C#N)c[nH]n2c1=O | 105% and 99.3% | 108 | 103 | 93.5 | 97.8 | 98.8 | 103 | 101 |
| CNC(=O)[C@H](Cc1c[nH]c2ccccc12)NC(=O)[C@@H](CC(=O)NO)CC(C)C [Ilomastat (GM6001, Galardin)] | 101% and 105% | 95.8 | 95.7 | 97.5 | 88.2 | 97.8 | 113 | 112 |
| O=C(O)Cc1ccccc1Nc1c(Cl)cccc1Cl [Diclofenac Potassium] | 94.4% and 99.1% | 97.2 | 106 | 105 | 93.5 | 100 | 95.3 | 105 |
| O=C1NC(=O)C(c2ccccc2[N+](=O)[O-])=C1Nc1ccc(O)c(Cl)c1 | 107% and 104% | 104 | 98.5 | 91.9 | 90.7 | 107 | 122 | 120 |
| O=S1(=O)CCN(CN2CCS(=O)(=O)NC2)CN1 [Taurolidine] | 98.7% and 105% | 108 | 104 | 111 | 103 | 105 | 123 | 97.5 |
| CN(C)Cc1cccc(N=C(c2ccccc2)c2c(O)[nH]c3cc(C(=O)N(C)C)ccc23)c1 | 88.8% and 90.6% | 79.6 | 60.9 | 63.4 | 38.4 | 31.6 | 38.5 | 36.2 |
| COC(=O)[C@H](O)[C@@H](NC(=O)c1ccccc1)c1ccccc1 | 108% and 104% | 107 | 108 | 103 | 98.1 | 106 | 104 | 110 |
| Cc1nc2cccc(N)c2c(=O)n1C1CCC(=O)NC1=O (stereo unspecified) [Avadomide(CC-122)] | 108% and 111% | 111 | 102 | 92.7 | 99.2 | 98.2 | 159 | 169 |
| C[C@@H](O)[C@H]1C(=O)N2C(C(=O)O)=C([C@H]3CCCO3)S[C@H]12 [Faropenem Sodium] | 89.8% and 77.8% | 82 | 88.3 | 94.3 | 88.3 | 90.3 | 87.1 | 97.4 |
| Cn1nccc1Nc1nccc(-c2cc3c(s2)C(C)(C)N(CCN2CCOCC2)C3=O)n1 | 77.8% and 81.6% | 76.5 | 39.5 | 40.1 | 42.6 | 37 | 38.6 | 43.2 |
| Cc1cc(Cn2cnc3c2CC(C(=O)O)N(C(=O)C(c2ccccc2)c2ccccc2)C3)ccc1N(C)C (stereo unspecified) | 100% and 97.2% | 99.5 | 102 | 101 | 94.9 | 97.2 | 100 | 117 |
| CCCCCCCCCCCCCCCCn1cc[n+](Cc2ccccc2)c1C | 0.26% and 0.36% | 0.22 | 0.21 | 0.19 | 0.01 | 0 | 0.05 | 0.07 |
| Cc1cc2c(F)c(Oc3ncnn4cc(OC[C@@H](C)O)c(C)c34)ccc2[nH]1 | 94.6% and 98.7% | 99.5 | 107 | 106 | 97.5 | 104 | 97.5 | 86.6 |

| SMILES | cell viability (K562; SRSF2 genotype: SRSF2 P95H/wt) | cell viability (K562; SRSF2 genotype: SRSF2 wt/wt) [%] | cell viability (MARIMO; SRSF2 genotype: SRSF2 P95H/wt) [%] | cell viability (MARIMO; SRSF2 genotype: SRSF2 wt/wt) [%] | cell viability (MOLM14; SRSF2 genotype: SRSF2 P95H/wt) [%] | cell viability (MOLM14; SRSF2 genotype: SRSF2 wt/wt) [%] | cell viability (OCI-AML2; SRSF2 genotype: P95H/wt) [%] | cell viability (OCI-AML2; SRSF2 genotype: wt/wt) [%] |
| --- | --- | --- | --- | --- | --- | --- | --- | --- |
| C#Cc1cccc(Nc2ncnc3cc4c(cc23)OCCOCCOCCO4)c1 [Icotinib] | 96.1% and 94% | 94.2 | 92.4 | 98.3 | 92.3 | 98.4 | 94.9 | 94.5 |
| COc1cc(-c2oc3cc(O)cc(O)c3c(=O)c2O[C@@H]2O[C@H](CO[C@@H]3O[C@@H](C)[C@H](O)[C@@H](O)[C@H]3O)[C@@H](O)[C@H](O)[C@H]2O)ccc1O [Narcissoside] | 108% and 102% | 106 | 102 | 103 | 107 | 105 | 103 | 109 |
| Cc1cc(C)cc(NC(=O)Cc2ccc(OC(C)(C)C(=O)O)cc2)c1 [Efaproxiral sodium] | 102% and 99.1% | 99.9 | 109 | 119 | 110 | 103 | 106 | 116 |
| Cc1nc(Nc2ncc(C(=O)Nc3c(C)cccc3Cl)s2)cc(N2CCN(CCO)CC2)n1 [Dasatinib Monohydrate] | 23.6% and 40.6% | 28.3 | 67.5 | 70.5 | 38.8 | 39 | 33.3 | 43.3 |
| COC(=O)c1ccco1 [Methyl furan-2-carboxylate] | 108% and 99.5% | 113 | 101 | 99.5 | 107 | 110 | 111 | 115 |
| CC(NC(=O)C(O)c1cc(F)cc(F)c1)C(=O)NC1C(=O)N(C)c2ccccc2-c2ccccc21 (stereo unspecified) | 99.5% and 96.4% | 99.2 | 96.1 | 97.8 | 102 | 105 | 98.7 | 96.8 |
| CCCNS(=O)(=O)Nc1ncnc(OCCOc2ncc(Br)cn2)c1-c1ccc(Br)cc1 [Macitentan] | 104% and 105% | 96.8 | 100 | 118 | 103 | 110 | 102 | 110 |
| COC(=O)C=Cc1ccc(O)c(OC)c1 [Ferulic acid methyl ester] | 106% and 99.9% | 108 | 95.4 | 104 | 105 | 104 | 104 | 104 |
| NS(=O)(=O)Cc1noc2ccccc12 [Zonisamide] | 90.4% and 88.2% | 89.5 | 85 | 98 | 91.8 | 90.3 | 84.7 | 95.2 |
| CO[C@H]1C[C@H](O[C@H]2[C@H](C)O[C@@H](O[C@@H]3/C(C)=C/C[C@@H]4C[C@@H](C[C@]5(C=C[C@H](C)[C@@H](C6CCCCC6)O5)O4)OC(=O)[C@@H]4C=C(C)[C@@H](O)[C@H]5OC/C(=C\C=C\[C@@H]3C)[C@]54O)C[C@@H]2OC)O[C@@H](C)[C@@H]1O [Doramectin] | 33% and 39.8% | 37.1 | 36.8 | 29.4 | 24.6 | 29.9 | 15.3 | 17.3 |
| COc1ccc(CCO[C@@H]2O[C@H](CO[C@@H]3OC[C@H](O)[C@H](O)[C@H]3O)[C@@H](OC(=O)/C=C/c3ccc(O)c(OC)c3)[C@H](O[C@@H]3O[C@@H](C)[C@@H](O)[C@@H](O)[C@H]3O)[C@H]2O)cc1O [Angoroside C] | 107% and 103% | 111 | 101 | 96.2 | 113 | 106 | 105 | 95.5 |
| CC(C)(CO)C(O)C(=O)NCCC(=O)O [Calcium D-Panthotenate] | 95.3% and 94.5% | 95.3 | 95.1 | 105 | 96.8 | 97.2 | 95.4 | 94 |
| CC(C)=CCC[C@](C)(O[C@@H]1O[C@H](CO[C@@H]2OC[C@H](O)[C@H](O)[C@H]2O)[C@@H](O)[C@H](O)[C@H]1O)[C@H]1CC[C@]2(C)[C@@H]1[C@H](O)C[C@@H]1[C@@]3(C)CC[C@H](O[C@@H]4O[C@H](CO)[C@@H](O)[C@H](O)[C@H]4O[C@@H]4O[C@H](CO)[C@@H](O)[C@H](O)[C@H]4O)C(C)(C)[C@@H]3CC[C@]12C [Ginsenoside Rb2] | 86% and 89.7% | 84 | 88.4 | 98.1 | 92.2 | 87.7 | 83.2 | 101 |
| COc1ccc(COc2cc3oc(=O)c4cc(C(C)O)ccc4c3cc2OC)cc1 (stereo unspecified) [Palomid 529] | 101% and 111% | 104 | 105 | 103 | 102 | 101 | 106 | 97.2 |
| CC(=O)OC/C=C(/C)CCC=C(C)C [Neryl acetate] | 98.4% and 101% | 100 | 96.8 | 102 | 112 | 99.6 | 100 | 103 |
| CC(C)(C)OC(=O)N[C@H]1CCCCC/C=C\[C@@H]2C[C@@]2(C(=O)NS(=O)(=O)C2CC2)NC(=O)[C@@H]2C[C@@H](OC(=O)N3Cc4cccc(F)c4C3)CN2C1=O [Danoprevir (ITMN-191)] | 97.7% and 108% | 98.9 | 106 | 106 | 96.8 | 101 | 123 | 108 |
| Cc1cccc(CN2CCN(C(c3ccccc3)c3ccc(Cl)cc3)CC2)c1 (stereo unspecified) [Meclizine dihydrochloride] | 87.7% and 94.2% | 91.5 | 92.2 | 105 | 86.2 | 91.2 | 86.4 | 83.2 |
| Cc1cc(/C=C/C#N)cc(C)c1Nc1ccnc(Nc2ccc(C#N)cc2)n1 [Rilpivirine] | 35.2% and 46.8% | 50.1 | 61.8 | 59.8 | 49.6 | 43.9 | 44.2 | 48 |
| COc1cc2c(cc1OC)[C@@H](Cc1ccc(Oc3cc(C[C@@H]4c5cc(OC)c(OC)cc5CCN4C)ccc3O)cc1)N(C)CC2 [Dauricine] | 38% and 41.8% | 18.5 | 2.46 | 15.1 | 1.5 | 1.07 | 5.34 | 4.94 |
| CCCCCCCN(CC)CCCC(O)c1ccc(NS(C)(=O)=O)cc1 (stereo unspecified) [Ibutilide fumarate] | 87.6% and 106% | 93.2 | 91.6 | 107 | 97.9 | 103 | 97.9 | 96.4 |
| CN(C)c1ccc(C(=O)NCCCCCCC(=O)NO)cc1 | 1.52% and 16.7% | 6.13 | 6.98 | 14.2 | 1.22 | 0.66 | 2.92 | 6.46 |
